TEAD-YAP inh = TEAD-YAP interaction inhibition | HEK-TIYL cells, TEAD-Gal4/YAP UAS-luciferase luminescence | inhibition, % at 9.12 µM | 640,000 compounds, 1.4% hits; in the data active means inhibition above about 32%
FBW7 act = human FBW7 E3 ligase activation, primary screen; 650,000 compounds, 0.13% hits; AlphaScreen FBW7–phospho-cyclin E peptide binding, activator screen; normalized activity (activation), % at 26.1 µM; in the data active means normalized activity above about 1.9%;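 further: purified mutant Fbw7 with reduced substrate affinity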
GPR151 ag = human GPR151 activation; PathHunter beta-arrestin GPR151 cells, luminescence; Q8TDV0; activation, % at 11.2 µM; AID 1508602; 650,000 compounds, 1% hits; in the data active means activation above about 4.9%
MITF inh = inhibitors of human MITF; AlphaScreen MITF homodimerization, bead proximity signal; inhibition, % at 2.6 µM; 650,000 compounds, 0.91% hits; O75030; in the data active means inhibition above about 50%
GPR151 conf act = confirmation of human GPR151 activators. shares compounds with GPR151 ag. GPR151 PathHunter beta-arrestin cells, luminescence, 90 min; % of EA-reagent control over plate median. activation, % at 11.2 µM. 6,700 tested, under 10 active. AID 1508609;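 active means mean percent activation across replicates above the confirmation screen cutoff of 4.91%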
GPR119 counter = counter-screen for GPR151 activators: effect on human GPR119; GPR119 PathHunter beta-arrestin cells, luminescence, 90 min; 0 = compound-well median, 100 = enzyme-acceptor control; AID 1508611; shares compounds with GPR151 ag; 6,700 compounds, 0.3% hits; activation, % at 11.2 µM;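 active means mean percent activation in the counterscreen above 29.09%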;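 further: counterscreen on off-target GPR119 to flag nonselective hits from the GPR151 activator screen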
Target sequence (Q8TDV5 whole entry, looked up): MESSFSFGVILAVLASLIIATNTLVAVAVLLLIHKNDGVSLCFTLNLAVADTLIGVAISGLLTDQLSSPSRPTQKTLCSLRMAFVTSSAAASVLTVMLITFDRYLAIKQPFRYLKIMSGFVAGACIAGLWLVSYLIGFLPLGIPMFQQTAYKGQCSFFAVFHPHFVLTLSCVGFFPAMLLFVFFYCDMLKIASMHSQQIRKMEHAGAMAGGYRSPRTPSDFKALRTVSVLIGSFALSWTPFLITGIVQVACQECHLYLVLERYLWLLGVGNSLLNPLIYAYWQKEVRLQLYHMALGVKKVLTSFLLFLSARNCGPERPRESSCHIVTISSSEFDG
Numbers stand for hits; - = inactive; . = no result shown; ! = a repeat was not active. A selection: hits, their analogues and other compounds. The true share with any hit is near 3.5%.

SMILES | TEAD-YAP inh | FBW7 act | GPR151 ag | MITF inh | GPR151 conf act | GPR119 counter
CCOc1ccccc1N(C)S(=O)(=O)c1ccc2[nH]cc(C(=O)N(CC)CC)c(=O)c2c1 | - | - | 5.9 | - | - | -
CCOC(=O)c1c(/N=c2\oc3ccc(Cl)cc3cc2C(=O)Nc2ccc(C)cc2)sc2c1CCCC2 | - | - | - | - | . | .
Nc1c(Cl)cc(-n2c(-c3ccccc3)n[nH]c2=S)cc1Cl | - | - | 5.5 | - | - | -
COc1ccc(CN2CCN(Cc3ccccc3[N+](=O)[O-])CC2)c(OC)c1OC | - | - | - | - | . | .
Cc1c(/C=N/NC(=O)CCc2ccc(S(=O)(=O)N3CCOCC3)cc2)cc(C#N)n1C | - | - | - | - | . | .
CCC(C)OC(=O)C1=C(C)NC2=C(C(=O)CC(c3ccc(Cl)cc3)C2)C1c1cccc(O)c1 (centres undefined) | - | - | - | - | . | .
O=C1CCCN1CCn1cnc2c(Nc3ccc(N4CCOCC4)cc3)nc(Nc3ccc(N4CCOCC4)cc3)nc21 | - | - | - | - | . | .
COc1ccc(C(=O)NC(=S)N2CCOCC2)cc1 | - | - | 6.1 | - | - | -
CCOC(=O)N1CCN(C(=O)Nc2ccc(Cl)cc2Cl)CC1 | - | - | 5.1 | - | - | -
O=C(CSc1nc2sc3c(c2c(=O)n1C1CCCCC1)CCC3)c1ccc(Br)cc1 | - | - | - | - | . | .
CN1CCC(N2CCC(Oc3cccc(C(=O)NCc4cccc(F)c4)c3)CC2)CC1 | - | - | - | - | . | .
CC(C)(C)NC(=O)NC(=O)COC(=O)Cn1cnc2ccccc2c1=O | - | - | 6.8 | - | - | -
O=C(NCc1ccccc1)/C(=C\c1ccc(Cl)cc1)NC(=O)c1ccco1 | - | - | - | - | . | .
CC(=O)Nc1ccccc1NC(=O)C(Cl)Cl | - | - | - | - | . | .
O=C(NC1CCCCC1)c1nn2c(C(F)(F)F)cc(-c3ccc(Br)cc3)nc2c1Br | - | - | - | - | . | .
COCCC(=O)Nc1ccc2c(c1)CN(S(=O)(=O)N1CCCC1)CC2 | - | - | 7.5 | - | - | -
CCSc1ccccc1C(=O)Nc1ccc(S(=O)(=O)N2CCOCC2)cc1 | - | - | 6.5 | - | - | -
COc1cccc(CN2CCN(Cc3ccccc3O)CC2CCO)c1 (centres undefined) | - | - | 8.1 | - | - | -
COc1cc(/C=N/c2sc3c(c2C#N)CCC3)ccc1OCC(=O)O | - | - | - | - | . | .
COC(=O)C1=C(C(=O)OC)[C@@H]2N(C)c3ccccc3[C@@]23CCC(=O)N(CCCOC(C)C)C3=N1 | . | - | 7.2 | - | - | -
O=C(NCC1(c2cccs2)CCCC1)c1ccc(F)cc1 | - | - | - | - | . | .
NC(=O)c1ccccc1NC(=O)c1ccc(Cl)cc1 | - | - | - | - | . | .
NC(=O)COC(=O)c1ccc(S(=O)(=O)N2CCCC2)cc1 | - | - | - | - | . | .
COc1ccccc1/C=C1/C(=N)N2N=C(C(F)(F)F)SC2=NC1=O | - | - | - | - | . | .
FC(F)(F)c1ccc(Cn2cnc3c(NC4CCN(Cc5ccccc5)CC4)nc(Nc4ccc(C(F)(F)F)cc4)nc32)cc1 | - | - | 5.9 | - | - | -
SMILES | TEAD-YAP inh | FBW7 act | GPR151 ag | MITF inh | GPR151 conf act | GPR119 counter
COc1cc(/C=C2/N=C(c3ccccc3)NC2=O)cc(OC)c1OC | - | - | 5.4 | - | - | -
CC(C(=O)c1ccc(Cl)cc1Cl)n1c[n+](N)cn1 (centres undefined) | - | - | 5.2 | - | - | -
O=C(Nc1cccc(O)c1)c1oc(=O)c2ccccc2c1-c1ccccc1 | - | - | - | - | . | .
COc1cc(OC)cc(C(=O)NC2C3CC4CC(C3)CC2C4)c1 (centres undefined) | - | - | 11.9 | - | - | -
CC1=C(C(=O)Nc2ccccc2F)C(c2ccccn2)C2=C(CC(C)(C)CC2=O)N1 (centres undefined) | - | - | - | - | . | .
CCc1ccc(-c2cc(C(=O)N3CCN(C/C=C/c4ccccc4)CC3)c3ccccc3n2)cc1 | 47.0 | - | 5.3 | - | - | -
COc1cc(/C=N\Nc2cc(=O)n(C)c(=O)n2C)ccc1O | - | - | 5.7 | - | - | -
O=C(NOC(=O)c1ccccc1Br)c1ccc(Cl)cc1 | - | - | 8.0 | - | - | -
CN(C(=O)Cc1cccs1)C(C(=O)Nc1ccc2c(c1)OCO2)c1ccccc1 (centres undefined) | - | - | - | - | . | .
N#Cc1cc(C(=O)c2cc(F)ccc2O)cn(C2CC2)c1=O | - | - | 5.9 | - | - | -
O=c1oc2ccc(Br)cc2cc1-c1csc(-c2ccc(Cl)cc2)n1 | - | - | - | - | . | .
COc1ccccc1-c1ccc(=O)n(CC(=O)Nc2ccc(Br)cc2)n1 | - | - | 9.6 | - | - | -
CC(C)NC[C@H](O)COc1cccc2ccccc12 | - | - | 8.0! | - | - | -
Cc1ccc(F)c(CN2CCN3C(=O)[C@H](Cc4cnc[nH]4)NC(=O)[C@H]3C2)c1 | - | - | - | - | . | .
CC1CN(CCOc2ccc(Cl)cc2Cl)CC(C)O1 (centres undefined) | - | - | - | - | . | .
Cc1ccccc1NC(=O)CSc1nc(C(C)C)nc2c1c(=O)n(C)c(=O)n2C | - | - | - | - | . | .
NNC(=O)c1sc(-c2ccc(F)cc2)cc1N | - | - | - | - | . | .
CCC(O)C1CCN(c2nc3nonc3nc2NCc2cccs2)CC1 (centres undefined) | - | - | - | - | . | .
CCOc1ccc(N(C(C)C(=O)Nc2ccccc2OC)S(C)(=O)=O)cc1 (centres undefined) | - | - | - | - | . | .
Cc1ccc2ncc(C(=O)Nc3cc(C)on3)c(=O)n2c1 | - | - | 8.2 | - | - | -
CCC(C)c1ccccc1OCCOCCN1CCCC1 (centres undefined) | - | - | - | - | . | .
CC(C)Cc1nnc(-c2cc3ccccc3n2CC(=O)N2CCc3ccccc32)o1 | - | - | 5.0 | - | - | -
COc1cc(C=O)ccc1Oc1ncccc1[N+](=O)[O-] | - | - | 8.0 | - | - | -
CC(=O)Nc1cccc(NC(=O)c2cccs2)c1 | - | - | - | - | . | .
COc1ccc(CCNC(=O)c2cc(Cl)ccc2[N+](=O)[O-])cc1 | - | - | 5.1 | - | - | -
SMILES | TEAD-YAP inh | FBW7 act | GPR151 ag | MITF inh | GPR151 conf act | GPR119 counter
COc1ccc(Nc2nc3[nH]c(=O)cc(O)c3s2)cc1 | - | - | - | - | . | .
COCCOC(=O)c1c(C)oc2ccc(OCC(=O)C(C)(C)C)cc12 | - | - | - | - | . | .
CC(C)Cn1c(SCc2ccc([N+](=O)[O-])cc2)nnc1-c1ccncc1 | - | - | 5.9 | - | - | -
O=C(N/N=C/c1ccccc1O)c1ccccc1[N+](=O)[O-] | - | - | - | - | . | .
Cn1nc(CC(=O)Nc2ccc(Br)cc2F)c2ccccc2c1=O | - | - | - | - | . | .
Cc1nonc1NC(=O)CSc1nc(Cc2ccccc2)nc2ccccc12 | - | - | 10 | - | - | -
COc1cccc(OC/C(O)=C(\C#N)c2nc3ccccc3[nH]2)c1 | - | - | 5.2 | - | - | -
CCOC(=O)c1c(NC(=O)c2ccc(S(=O)(=O)N3CCN(C(=O)OCC)CC3)cc2)sc2c1CCN(C)C2 | - | - | - | - | . | .
CC(=O)OCC(=O)[C@@]1(O)CCC2C3CCC4=CC(=O)CC[C@]4(C)[C@@]3(F)[C@@H](O)C[C@@]21C (some centres undefined) | - | - | - | - | . | .
Cc1ccc2c(c1)CN(CC(=O)NCc1cc(-c3ccccc3)n[nH]1)CC(C)O2 (centres undefined) | - | - | 5.2 | - | - | -
